In the assay the target is AMP-activated protein kinase, AMPK (Homo sapiens) (UniProt P54646+O43741+P54619+Q9UGJ0+Q9Y478+Q13131+Q9UGI9). Nature of the assay: AMP-dependent Kinase enzyme assay. An in vitro enzyme assay that detects ADP turnover that is directly proportional to AMPK activity. This uses naive AMPK that is activated during the assay with MK-8722. It counts as functional. Also on record: scale not given: direction of the effect not stated beside the values. The conditions noted are these: 30 µM.
For the compound `COCCc1noc(CN2CCN(c3ccc(OC)cc3)C(=O)C2C)n1` (centres undefined), the Percent Effect is 4.12%.
Then `O=C1CSCN1Cc1nc(-c2ccc(N3CCCCC3)cc2)no1`, with 2.39%.
With `Cn1ncnc1NCc1ccccc1Cl` the figure was 1.77%; with `CC(C)(CN1CCC2(CCNCC2)CC1)N1CCOCC1`, 0.354%; with `CCc1nc2n(n1)CC(NCc1cc3ccccc3o1)CC2` (centres undefined), -3.35%.
For `CC(CN1CCOCC1)NC(=O)N1CCCC1` (centres undefined), the Percent Effect worked out at 12.9%.
With `COc1ncccc1-c1cc(C(N)=O)ccn1` the figure was 1.56%; with `Cc1ccc(CN(C(=O)NCC2CCCO2)C2CC2)o1` (centres undefined), -2.62%.
Take `COCCN1C(=O)[C@H]2CC[C@@H]1CN(S(=O)(=O)c1ccc(C#N)cc1)C2`: the Percent Effect turned out to be 10.8%.
As to `CC(OCC1CC1)C(=O)Nc1ccn(Cc2ccccc2)n1` (centres undefined), the Percent Effect came out at 2.88%.
Then `C[S+]([O-])c1cccc(NC(=O)N[C@H](CCO)c2ccccc2)c1` (some centres undefined), with -2.38%.
Then `c1cn(-c2nccnc2C2CCCN(C3CCOCC3)C2)cn1` (centres undefined), with 10.1%; and `CS(=O)(=O)c1ccccc1NC(=O)N[C@@H]1c2ccccc2C[C@@H]1O`, with 6.87%; and `Cc1n[nH]c(C)c1CCc1n[nH]c(=O)n1Cc1cccs1`, with -7.17%.
Then `O=C(COC1CCCC1)NCc1ccc(O)c(F)c1`, with 8.07%.
With `CCc1nn(C)c(Cl)c1CN1CCCC2(CC1)CN(C)C(=O)O2` (centres undefined), the Percent Effect was -9.39%.
With `Cc1noc(C)c1-c1n[nH]c2c1CN(S(=O)(=O)c1ccsc1)CC2` the figure was 7.37%; with `CCC1(CC)CC(=O)N(CC(O)c2ccc(Cl)cc2)C1=O` (centres undefined), 7.86%.
For the compound `CCc1nnc(C(C)N2CCN(CCC(=O)NC3CC3)CC2)o1` (centres undefined), the Percent Effect worked out at 8.34%.
Then `CCN(CC)C(CNC(=O)c1cccnc1-n1cncn1)c1ccsc1` (centres undefined), with 5%; and `CCn1nc(C)c(C(=O)N2C[C@@H](CN(C)CCOC)[C@@H](CO)C2)c1C`, with -7.64%.
Then `Cc1nnsc1CNC(=O)Nc1cccc(N2CCN(C)C2=O)c1`, with -11%; and `CCc1cccc(C)c1NC(=O)NCCCN(CC)S(C)(=O)=O`, with 22.2%.
With `O=C(CN1CCC(c2nnc(C(F)(F)F)o2)CC1)Nc1cccnc1` the figure was -5.12%.
As to `CC(C)c1nnc2n1CCN(Cc1ccc3c(c1)OCO3)CC2`, the Percent Effect amounted to 9.68%.
With `CCn1cc(NC(=O)NCCN2CCCc3ccccc32)cn1` the figure was 7.2%.
With `Cc1nc(COc2ccc(S(=O)(=O)N(C)C)cc2)sc1C` the figure was 5.76%; with `Cc1noc(C2CCCN(Cn3cc(Cl)cn3)C2)n1` (centres undefined), 10.4%.
With `O=S(=O)(c1cc(F)ccc1N1CC(n2cccn2)C1)C(F)(F)F` the figure was 26.5%; with `CN(C)C(CNC(=O)OCC(F)(F)F)c1ccsc1` (centres undefined), -1.15%.
In the case of `CCn1cnnc1CCNC(=O)c1ccc(F)c(Br)c1`, the Percent Effect was -5.58%.
In the case of `O=S(=O)(NC1CCCOC1)c1ccc(C(F)(F)F)nc1` (centres undefined), the Percent Effect came to 7.35%.
With `CSCc1noc(-c2ccc(C)c(N3CCNC3=O)c2)n1` the figure was 13.8%; with `CC(C)(C)NC(=O)CN1CCNCC1`, 1.56%; with `CC(C)[C@@H]1CN(c2ccc(F)cn2)C[C@H]1NS(C)(=O)=O`, -3.59%.
With `CC(C)c1nc(C2CCCN2CCN2CCCCC2)no1` (centres undefined) the figure was -7.59%; with `CCC(c1ccc(F)cc1)S(=O)(=O)CCO` (centres undefined), 0.117%; with `COC(=O)c1ccoc1CN(C1CC1)C1CCS(=O)(=O)C1` (centres undefined), 7.17%.
With `Cc1nnc(-c2cccc(C#N)c2)n1C1CCCN(C(C)C)C1=O` (centres undefined) the figure was 4.62%.

The record behind these values is ChEMBL document CHEMBL3988442, “University of Dundee, Small-Polar-MMV Screening Library” (2021).
